From PubChem BioAssay (NCATS)
Inconclusive results are not listed. The source made the active and inactive calls. Unless noted, calls follow the shape of the dose curve; as a rule, active = well fitted curve in the direction sought with a large enough effect; inconclusive = small, poorly fitted or top-dose-only effect, or another doubt; inactive = no such curve, though single readings can be large; an effect the other way counts as inactive or inconclusive.

Key:
[1] = biological target: Voltage-gated inwardly rectifying potassium channel KCNH2 (Homo sapiens) (UniProt Q12809); assay: qHTS Assay for Small Molecule Inhibitors of the Human hERG Channel Activity (AID 588834);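 also: lower thallium flux fluorescence means stronger hERG block; nearly all actives have a fitted effect of over 50% in size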; also: potency is read from the fitted curve at half-maximal effect
Method in brief: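 Concentration-response qHTS measuring drop in thallium-sensitive dye signal. U2OS cells carrying BacMam hERG; compound exposure ~10 min, then stimulation buffer and 2 min read at 1 sec intervals.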

[2] = biological target: Glutaminase kidney isoform, mitochondrial (Homo sapiens) (UniProt O94925); assay: qHTS for Inhibitors of Glutaminase (GLS): LOPAC Validation (AID 624146); also: nearly all actives have a fitted effect of over 60% in size; also: potency is read from the fitted curve at half-maximal effect
Method in brief: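 Enzyme dispensed in phosphate buffer (45 mM, pH 8.2, 0.02% Tween-20), compounds pinned in, then 1 mM L-glutamine solution and the glutamate oxidase–HRP–Amplex Red mix added; fluorescence read immediately and again after 30 min at room temperature.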

[3] = qHTS of Trypanosoma Brucei Inhibitors: LOPAC Validation (AID 624147); also: 0% is about no effect
Method in brief: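 TbPYK + substrate in 50 mM TEA pH 7.2, 100 mM KCl, 10 mM MgCl2, 0.05% BSA, 0.01% Tween-20; cpd pinned; ADP 130 uM final; 45 min RT; Kinase-Glo Plus 10 min; luminescence endpoint.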

[4] = biological target: Glucagon-like peptide 1 receptor (Homo sapiens) (UniProt P43220); assay: qHTS of GLP-1 Receptor Agonists: LOPAC Validation (AID 624148);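 also: 0% is about no effect; higher luminescence signal means agonism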
Method in brief: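 HEK293 cells stably co-expressing a cAMP-responsive luciferase reporter and a hypersensitive GLP-1R were plated 12 h at 37 °C and exposed to compounds for 4-6 hr at 37 °C, 5% CO2. Luminescence was read 12 min after adding detection reagent.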

[5] = qHTS of Nrf2 Activators: LOPAC Validation (AID 624149); also: 0% is about no effect
Method in brief: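 AREc32 cells carrying an ARE-driven firefly luciferase were grown overnight in OPTI-MEM with 5% FBS, then exposed to compounds for 24 hr at 37 deg C. Luciferase signal was read after 30 min with Steady-Glo at RT.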

[6] = HTS Assay for Allosteric Antagonists of the Human D2 Dopamine Receptor: Hit Validation in HTRF (AID 624455);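 also: stable D1 dopamine receptor cell line scored for blocking the D1 response; % is scaled to controls: 0 for no effect and ±100 for the full control effect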
Method in brief: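 Hits were examined in an HTRF assay using cells stably expressing the D1 dopamine receptor, scoring inhibition of the D1-mediated response. The preceding primary screen tracked calcium flux after an EC80 dopamine addition in force-coupled, inducible Hek293 Trex D2 cells.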

[7] = qHTS assay for small molecule agonists of the antioxidant response element (ARE) signaling pathway (AID 651741; active = well fitted activation curve with a large enough effect in the signal ratio; the % refers to the signal ratio; also: % of control where 0% means no effect)
Method in brief: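 ARE-bla HepG2 cells (beta-lactamase reporter under ARE control) were plated at 2,000 cells/well, preincubated 5 h at 37 C/5% CO2, then treated with DMSO-dissolved compounds for 16 h at 37 C; LiveBLAzer B/G FRET substrate added, fluorescence read after 2 h at room temperature.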

[8] = qHTS assay for small molecule activators of the nuclear factor-kappa B (NF-kB) signaling pathway (AID 651749; active = well fitted activation curve with a large enough effect in the signal ratio; the % refers to the signal ratio; also: series mostly up to about 77 µM; % of control where 0% means no effect); details: NF-kB-bla ME-180 cells, beta-lactamase FRET ratio, 16 h; stronger effect = higher value
Method in brief: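 ME-180 cells stably carrying a beta-lactamase reporter under an NF-kB response element were exposed to compound or DMSO vehicle for 16 hr at 37C, 5% CO2. Pathway activation was read by FRET, since reporter expression disrupts FRET.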

[9] = qHTS assay for small molecule disruptors of the mitochondrial membrane potential - 1 hr assay (AID 651754; calls by dose curve; also: % is scaled to controls: 0 for no effect and ±100 for the full control effect; nearly all actives have a fitted effect of over 35% in size)
Method in brief: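 HepG2 cells, attached overnight at 37C, were exposed to compound or DMSO vehicle for 1 hr at 37C, 5% CO2, then stained with Mito-MPS dye for 30 min. Red aggregate versus green monomer fluorescence reports membrane potential.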

[10] = qHTS assay for small molecule disruptors of the mitochondrial membrane potential - 5 hr assay (AID 651755; calls by dose curve; also: % is scaled to controls: 0 for no effect and ±100 for the full control effect; nearly all actives have a fitted effect of over 40% in size)
Method in brief: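 HepG2 cells, attached overnight at 37C, were exposed to compound or DMSO for 5 hr at 37C, 5% CO2. Mito-MPS dye was then added for 30 min, and fluorescence read at 490/535 nm (monomers) and 540/590 nm (aggregates).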

[11] = biological target: Tumor necrosis factor (Homo sapiens) (UniProt P01375); assay: qHTS assay to identify small molecules that stimulate Tumor Necrosis Factor-alpha (TNF-alpha) secretion (AID 651757; active = well fitted curve in the direction sought with a large enough effect in the signal ratio; the % refers to the signal ratio; also: 0% is about no effect)
Method in brief: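 THP-1 cells were exposed to compounds for 17 hrs at 37 C, after which secreted TNF-alpha was measured by homogeneous HTRF (TR-FRET) using cryptate- and XL665-labeled anti-TNF-alpha antibodies, read after 3 hr at room temperature.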

[12] = qHTS assay for environmental chemicals that activate the Aryl hydrocarbon Receptor (AhR) signaling pathway (AID 651777); details: 1A2-DRE human hepatoma cells, luciferase, 24 h; stronger effect = higher value; also: % of control where 0% means no effect; nearly all actives have a fitted effect of over 15% in size
Method in brief: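 Human hepatoma 1A2-DRE cells, stably carrying a dioxin response element and CYP1A2 promoter driving luciferase, were exposed to compounds for 24 hr at 37 C and 5% CO2. Luciferase signal was then read after 30 min One-Glo at room temperature.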

[13] = biological target: Peroxisome proliferator-activated receptor alpha (Homo sapiens) (UniProt Q07869); assay: qHTS assay for small molecule agonists of the peroxisome proliferator-activated receptor alpha (PPARalpha) signaling pathway (AID 651778); details: PathHunter PPARalpha complementation, chemiluminescence, 6 h; max response: stronger effect = higher value; also: % of control where 0% means no effect
Method in brief: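 Cells plated at 2,000/well and held overnight at 37 C, 5% CO2, then compound added by pin tool for 6 hr; after PathHunter detection reagent and 60 min at room temperature, chemiluminescence from enzyme complementation was read.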

Glutaminase kidney isoform, mitochondrial (Homo sapiens), sequence (O94925 whole entry, looked up, canonical isoform): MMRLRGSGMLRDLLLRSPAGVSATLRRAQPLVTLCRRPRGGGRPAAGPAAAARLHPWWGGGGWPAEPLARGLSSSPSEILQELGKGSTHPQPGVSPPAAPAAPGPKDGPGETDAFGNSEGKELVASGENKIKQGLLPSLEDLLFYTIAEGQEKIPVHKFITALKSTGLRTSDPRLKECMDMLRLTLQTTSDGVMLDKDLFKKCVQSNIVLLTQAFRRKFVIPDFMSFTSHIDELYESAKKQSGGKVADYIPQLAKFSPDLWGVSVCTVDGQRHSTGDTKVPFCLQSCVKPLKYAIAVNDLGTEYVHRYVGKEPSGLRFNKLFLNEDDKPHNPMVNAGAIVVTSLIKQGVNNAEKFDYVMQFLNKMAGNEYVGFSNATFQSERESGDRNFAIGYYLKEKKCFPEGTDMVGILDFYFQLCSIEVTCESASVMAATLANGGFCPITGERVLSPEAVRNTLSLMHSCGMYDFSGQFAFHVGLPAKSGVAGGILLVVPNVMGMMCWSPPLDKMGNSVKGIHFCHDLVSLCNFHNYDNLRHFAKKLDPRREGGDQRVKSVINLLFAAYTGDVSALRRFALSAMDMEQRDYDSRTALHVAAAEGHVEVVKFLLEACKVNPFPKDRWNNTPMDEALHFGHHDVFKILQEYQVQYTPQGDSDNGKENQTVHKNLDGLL
Voltage-gated inwardly rectifying potassium channel KCNH2 (Homo sapiens), sequence (Q12809 whole entry, looked up): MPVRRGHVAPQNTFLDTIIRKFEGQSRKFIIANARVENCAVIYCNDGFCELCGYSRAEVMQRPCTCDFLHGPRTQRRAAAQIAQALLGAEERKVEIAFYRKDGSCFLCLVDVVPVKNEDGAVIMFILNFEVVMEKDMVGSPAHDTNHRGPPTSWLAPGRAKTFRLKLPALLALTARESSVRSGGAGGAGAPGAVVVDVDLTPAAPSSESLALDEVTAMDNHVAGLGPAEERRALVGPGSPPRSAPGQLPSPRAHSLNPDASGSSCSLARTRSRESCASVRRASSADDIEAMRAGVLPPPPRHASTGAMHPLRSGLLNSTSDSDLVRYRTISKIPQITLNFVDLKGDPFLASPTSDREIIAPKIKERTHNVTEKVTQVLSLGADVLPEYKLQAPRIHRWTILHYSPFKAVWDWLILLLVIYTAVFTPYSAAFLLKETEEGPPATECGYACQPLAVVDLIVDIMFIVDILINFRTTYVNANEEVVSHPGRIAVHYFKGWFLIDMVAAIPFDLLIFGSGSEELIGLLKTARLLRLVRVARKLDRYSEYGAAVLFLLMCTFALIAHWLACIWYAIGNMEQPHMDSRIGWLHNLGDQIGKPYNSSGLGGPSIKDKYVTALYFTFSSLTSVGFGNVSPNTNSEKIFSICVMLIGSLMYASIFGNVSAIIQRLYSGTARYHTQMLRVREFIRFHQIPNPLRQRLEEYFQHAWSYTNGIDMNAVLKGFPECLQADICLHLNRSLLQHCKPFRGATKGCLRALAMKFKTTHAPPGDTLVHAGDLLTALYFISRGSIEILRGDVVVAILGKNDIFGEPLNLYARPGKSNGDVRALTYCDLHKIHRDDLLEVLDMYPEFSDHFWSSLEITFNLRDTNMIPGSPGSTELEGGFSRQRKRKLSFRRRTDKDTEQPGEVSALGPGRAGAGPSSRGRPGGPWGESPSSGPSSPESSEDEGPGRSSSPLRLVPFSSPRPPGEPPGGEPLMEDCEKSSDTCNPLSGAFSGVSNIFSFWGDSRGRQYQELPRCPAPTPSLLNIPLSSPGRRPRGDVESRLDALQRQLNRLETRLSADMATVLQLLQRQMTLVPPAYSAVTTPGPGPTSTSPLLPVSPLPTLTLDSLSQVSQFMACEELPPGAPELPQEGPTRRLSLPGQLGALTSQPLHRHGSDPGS
Glucagon-like peptide 1 receptor (Homo sapiens), sequence (P43220 whole entry, looked up): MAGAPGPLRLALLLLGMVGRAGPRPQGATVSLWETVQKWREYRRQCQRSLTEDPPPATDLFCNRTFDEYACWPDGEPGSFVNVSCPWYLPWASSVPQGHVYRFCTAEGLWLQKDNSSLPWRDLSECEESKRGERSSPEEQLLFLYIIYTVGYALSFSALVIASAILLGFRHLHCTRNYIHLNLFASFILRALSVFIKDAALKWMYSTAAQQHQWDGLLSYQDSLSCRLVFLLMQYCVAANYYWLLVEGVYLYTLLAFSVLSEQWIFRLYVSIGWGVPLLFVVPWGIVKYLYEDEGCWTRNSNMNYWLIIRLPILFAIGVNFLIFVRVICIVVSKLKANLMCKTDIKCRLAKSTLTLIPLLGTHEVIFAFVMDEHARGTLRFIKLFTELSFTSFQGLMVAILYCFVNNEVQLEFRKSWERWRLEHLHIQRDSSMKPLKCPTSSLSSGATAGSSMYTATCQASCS
Peroxisome proliferator-activated receptor alpha (Homo sapiens), sequence (Q07869 whole entry, looked up): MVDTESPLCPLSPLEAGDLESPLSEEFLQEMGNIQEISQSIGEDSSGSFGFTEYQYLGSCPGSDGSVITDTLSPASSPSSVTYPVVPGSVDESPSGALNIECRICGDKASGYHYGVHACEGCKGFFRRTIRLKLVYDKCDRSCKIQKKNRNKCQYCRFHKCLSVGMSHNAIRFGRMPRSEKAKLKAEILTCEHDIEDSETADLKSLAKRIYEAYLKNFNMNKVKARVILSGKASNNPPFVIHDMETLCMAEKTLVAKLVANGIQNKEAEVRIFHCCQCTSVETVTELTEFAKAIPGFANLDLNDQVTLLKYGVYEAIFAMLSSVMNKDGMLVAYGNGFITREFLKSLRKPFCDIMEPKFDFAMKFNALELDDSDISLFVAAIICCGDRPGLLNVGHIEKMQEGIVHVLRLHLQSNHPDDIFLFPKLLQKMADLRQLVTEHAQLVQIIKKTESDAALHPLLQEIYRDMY
Tumor necrosis factor (Homo sapiens), sequence (P01375 whole entry, looked up): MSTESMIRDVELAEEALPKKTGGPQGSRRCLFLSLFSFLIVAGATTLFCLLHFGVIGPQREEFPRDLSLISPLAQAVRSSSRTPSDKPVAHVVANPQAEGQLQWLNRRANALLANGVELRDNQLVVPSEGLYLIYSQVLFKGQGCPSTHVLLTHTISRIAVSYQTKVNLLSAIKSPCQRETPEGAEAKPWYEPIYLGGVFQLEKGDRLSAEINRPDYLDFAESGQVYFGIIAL

Nc1ccc(-c2ccc3ccccc3n2)cc1
inactive: Potency [1] | Potency [2] | Potency [3] | Potency [4] | Potency [5] | Potency [6]

NC1(C(=O)O)CCCCC1
inactive: Potency [1] | Potency [2] | Potency [3] | Potency [4] | Potency [5] | Potency [6]

O=C(O)c1ccccc1Nc1ccccc1
inactive: Potency [1] | Potency [2] | Potency [3] | Potency [4] | Potency [5] | Potency [6]

O=C(OCCN1CCOCC1)C1(c2ccccc2)CCCCC1
inactive: Potency [1] | Potency [2] | Potency [3] | Potency [4] | Potency [5] | Potency [6]

C[C@H](NC(=O)/C(C#N)=C/c1ccc(O)c(O)c1)c1ccccc1
inactive: Potency [1] | Potency [3] | Potency [4] | Potency [5] | Potency [6]
active: Potency [2] 0.794 µM

CC(=O)/C(C)=N/O
inactive: Potency [1] | Potency [2] | Potency [3] | Potency [4] | Potency [5] | Potency [6]

NC(=O)c1ccccc1
inactive: Potency [1] | Potency [2] | Potency [3] | Potency [4] | Potency [5] | Potency [6] | Potency [7] | activation [8] 1.72% | outcome [9] | outcome [10] | outcome [11] | activation [12] 0.0429% | max response [13] 0.54%

N=C(N)SCCN
inactive: Potency [1] | Potency [2] | Potency [3] | Potency [4] | Potency [5] | Potency [6]

CCN(CC)CCCCCCCCOC(=O)c1cc(OC)c(OC)c(OC)c1
active: Potency [1] 11.2 µM
inactive: Potency [2] | Potency [3] | Potency [4] | Potency [5] | Potency [6]

CCCCOC(=O)NS(=O)(=O)c1sc(CC(C)C)cc1-c1ccc(Cn2c(CC)nc3c(C)cc(C)nc32)cc1
active: Potency [1] 14.1 µM
inactive: Potency [2] | Potency [3] | Potency [4] | Potency [5] | Potency [6]

N[C@@H](CCCC(=O)O)C(=O)O
inactive: Potency [1] | Potency [2] | Potency [3] | Potency [4] | Potency [5] | Potency [6]

Cc1nc(N=Nc2ccc(S(=O)(=O)O)cc2S(=O)(=O)O)c(COP(=O)(O)O)c(C=O)c1O
inactive: Potency [1] | Potency [2] | Potency [3] | Potency [4] | Potency [5] | Potency [6]

Clc1nccc2c1ccc1ccccc12
inactive: Potency [1] | Potency [2] | Potency [3] | Potency [4] | Potency [5] | Potency [6]

N[C@H](C(=O)O)[C@H](O)C(=O)O
inactive: Potency [1] | Potency [2] | Potency [3] | Potency [4] | Potency [5] | Potency [6]

C=CCn1c(=O)c2c(nc(-c3ccc(S(=O)(=O)O)cc3)n2C)n(C)c1=O
inactive: Potency [1] | Potency [2] | Potency [3] | Potency [4] | Potency [5] | Potency [6]

COc1ccc(C(=O)NCc2cccnc2)cc1C(=O)NCc1cccnc1
inactive: Potency [1] | Potency [2] | Potency [3] | Potency [4] | Potency [5] | Potency [6]

CO/N=C(\C(=O)N[C@@H]1C(=O)N2C(C(=O)O)=C(CSc3nc(=O)c(O)nn3C)CSC12)c1csc(N)n1 (stereo partly drawn)
inactive: Potency [1] | Potency [2] | Potency [3] | Potency [4] | Potency [5] | Potency [6]

COc1cc(C(O)CO)ccc1O (stereo not drawn)
inactive: Potency [1] | Potency [3] | Potency [4] | Potency [5] | Potency [6]
active: Potency [2] 4.47 µM

CCCC(=O)NCCc1c2n(c3ccc(OC)cc13)CCCc1ccccc1-2
inactive: Potency [1] | Potency [2] | Potency [3] | Potency [4] | Potency [5] | Potency [6]

O=c1cc(O)cc(/C=C/c2ccc(O)c(O)c2)o1
inactive: Potency [1] | Potency [3] | Potency [4] | Potency [5] | Potency [6]
active: Potency [2] 1.12 µM

CCC(=O)N1CCN(C(=O)c2ccccc2)CC1
inactive: Potency [1] | Potency [2] | Potency [3] | Potency [4] | Potency [5] | Potency [6]

Cc1cccc(C(=O)NCN2CCN(c3ccccc3C#N)CC2)c1
inactive: Potency [1] | Potency [2] | Potency [3] | Potency [4] | Potency [5] | Potency [6]

COc1ccc(NC(=O)c2ccc(-c3ccc(-c4noc(C)n4)cc3C)cc2)cc1N1CCN(C)CC1
active: Potency [1] 3.55 µM
inactive: Potency [2] | Potency [3] | Potency [4] | Potency [5] | Potency [6]

Nc1ccc2c3c(cccc13)C(=O)NC2=O
active: Potency [1] 5.01 µM
inactive: Potency [2] | Potency [3] | Potency [4] | Potency [5] | Potency [6]

c1ccc2c(c1)CC(N1CCN(c3cccc4c3OCCO4)CC1)C2
active: Potency [1] 15.8 µM
inactive: Potency [2] | Potency [3] | Potency [4] | Potency [5] | Potency [6]

C=C1C(=O)O[C@@H]2[C@H]3O[C@]3(C)CCC=C(C)CC[C@@H]12
inactive: Potency [1] | Potency [2] | Potency [3] | Potency [4] | Potency [5] | Potency [6]
